These results are taken from PubChem BioAssay (EPA / NIEHS).

Some structures have more than one record in an assay (separate samples or runs), and their calls can disagree. Active and inactive are the calls of the source. How the source made its calls: active means hit-call score of the fitted dose curve at least 0.9, where 1 is the maximum; inactive means score below 0.9.

The nature of the assay: ATG_RORE_CIS: Attagene CIS-FACTORIAL HepG2 Assay for human RAR-related Orphan Receptor Element (RORE) (AID 2282959). Particulars: HepG2 Attagene cis-factorial RORE reporter, mRNA; actives raise or lower the signal. The protocol: ATG_CIS is a cell-based, multiplexed-readout assay that uses HepG2, a human liver cell line, with measurements taken at 24 hours after chemical dosing in a 24-well plate.ATG_RORE_CIS is one of 52 assay component(s) measured or calculated from the ATG_CIS assay. It is designed to make measurements of mRNA induction, a form of inducible reporter, as detected with fluorescence intensity signals by Reverse transcription polymerase chain reaction (RT-PCR) and Capillary electrophoresis technology.Data from the assay component ATG_RORE_CIS was analyzed into 1 assay endpoint. This assay endpoint, ATG_RORE_CIS, was analyzed with bidirectional fitting relative to DMSO as the negative control and baseline of activity. Using a type of inducible reporter, measures of mRNA for gain or loss-of-signal activity can be used to understand the reporter gene at the transcription factor-level as they relate to the gene RORA and RORB and RORC. Furthermore, this assay endpoint can be referred to as a primary readout, because this assay has produced multiple assay endpoints where this one serves a reporter gene function. To generalize the intended target to other relatable targets, this assay endpoint is annotated to the nuclear receptor intended target family, where the subfamily is orphan.
Human liver HepG2 cells are transiently transfected with multiple reporter transcription units (MRTUs) in 6-well plates using FuGene 6 reagent (Roche; 3 ml FuGene/1 mg DNA). The MRTU constructs are regulated by a cis-regulating element (promoter). […] A major difference between the CIS and TRANS system is that in CIS activities of endogenous TFs are measured, whereas the TRANS assay evaluates changes in activities of exogenous, chimeric NR-Gal4 proteins. […] At the end of 24 hour incubation, total RNA was isolated using TriZol reagent (Invitrogen). The isolated RNA is then reverse-transcribed using oligo(dT) primer and Mo-MLV reverse transcriptase (Invitrogen) with DNAse I (Ambion) treatment for 30 min. The one-tenth of the produced cDNA was amplified by PCR using Taq DNA polymerase (Invitrogen) and two reporter sequence-specific primers. The PCR products were fluorescently labeled by primer extension with 6-arboxyfluorescein (6-FAM) 5'-labeled reporter sequence-specific primer (2 min at 95 C, 20 s at 68 C and 10 min at 72 C) and these products were digested with 5U of HpaI (New England Biolabs) for 2h at 37 C. The fragments were purified using Qiaquick PCR columns (Qiagen), analyzed on an ABI 3130xL genetic analyzer (Applied Biosystems) with peak positions identified by using a set of X-rhodamine (ROX)-labeled MapMarker1000 molecular weight standards (BioVentures). The raw capillary electrophoresis data was processed using Attagraph software (Attagene).
Take `O=C1O[C@H]([C@@H](O)CO)C(O)=C1O`: the compound was called inactive.
On to `CCCCCCCCCC(=O)O`, for which the compound was classed as inactive.
Same read-out and setting: the value for `CCO[Si](CCCNC(N)=O)(OCC)OCC` was “inactive”.
Regarding `Oc1ccc2ccccc2c1`, the result was inactive.
For the compound `CCCCCCCCCCCCO`, the compound was called inactive.
As to `Clc1cc(Cl)c2c(c1)N=C1CCCCCN1C2`, the outcome was inactive.
For orientation: AC50 means the midpoint of the concentration-response curve, whichever way the signal moves. On to `Cc1oc2c(NC(=O)c3c(Cl)cccc3Cl)cccc2c1C(C)(C)O`, for which the AC50 is 31.6 µM (active).
On to `O=c1ccc2ccccc2o1`, for which the call was inactive.
Still for that read-out and setting: then `CCN(CC)C(=O)c1cc(S(=O)(=O)Cc2ccccc2)c(N2CCC(c3ccccc3)CC2)cc1N(CC)CCN(C)C`, with “inactive”.
On to `O=C(O)Cc1cc(I)c(Oc2ccc(O)c(I)c2)c(I)c1`, for which the AC50 was 34.9 µM (active) [middle of 4 runs].
On to `CC1(C)NC(=O)N(c2ccc([N+](=O)[O-])c(C(F)(F)F)c2)C1=O`, for which the compound was classed as inactive.
The same measure, in the same setting: then `CN(C)c1ccc(C(=C2C=CC(=[N+](C)C)C=C2)c2ccc(N(C)C)cc2)cc1`, with “inactive”.
Turning to `COCC(C)OCC(C)OCC(C)O` (stereo not given), the result was inactive.
In the case of `O=c1c(-c2ccc(O)cc2)coc2cc(O)cc(O)c12`, the outcome was inactive.
`CC[C@@H]1C[C@H](N(Cc2cc(C(F)(F)F)cc(C(F)(F)F)c2)C(C)=O)c2cc(C(F)(F)F)ccc2N1C(=O)OC(C)C`: the outcome was inactive.
For the compound `O=c1[nH]sc2ccccc12`, the compound was classed as inactive.
Same read-out and setting: the value for `COc1ccc2cc(S(=O)(=O)N[C@H](CC(=O)N[C@H](Cc3ccc(CN4[C@H](C)CCC[C@@H]4C)cc3)C(=O)N(C)C(C)C)c3ccc4c(c3)OCO4)ccc2c1` was “inactive”; that for `CCCCCCCCOC(=O)c1cc(O)c(O)c(O)c1` was “inactive”.
Regarding `c1ccc2n[nH]nc2c1`, the result was inactive.
Turning to `CCCCOC(=O)CC(CC(=O)OCCCC)(OC(C)=O)C(=O)OCCCC`, the compound was classed as inactive and the AC50 was 27.5 µM (active).
In the case of `CN(C[C@@H](CC[N+]12CCC(C3CCCCC3)(CC1)CC2)c1ccc(Cl)c(Cl)c1)C(=O)c1cc(C(F)(F)F)cc(C(F)(F)F)c1`, the call was inactive.
The same measure, in the same setting: then `CCOC(=O)O[C@H](C)OC(=O)c1ccc2c(c1)cc(C(=O)NC1CCN(C(C)C)CC1)n2Cc1cc(-c2ccc(Cl)s2)on1`, with “inactive”.
Regarding `CCN(Cc1cccnc1)C(=O)c1cccc(Cl)c1[C@]1(C)C(=O)N(Cc2ccc(OC)cc2OC)c2ccc(Cl)cc21`, the AC50 was 2.74 µM (active).
With `O=CCCCC=O`, the compound was classed as inactive.
As to `CC(=O)N1CCN(c2ccc(OC[C@H]3CO[C@](Cn4ccnc4)(c4ccc(Cl)cc4Cl)O3)cc2)CC1`, the AC50 was 1.58 µM (active).
`O=C(O)Cn1c(=O)n(Cc2ccc(Br)cc2F)c(=O)c2ccc(Cl)cc21`: the call was inactive.
With `CC(O)CC(C)(C)O` (stereo not given), the result was inactive.
As for `O=C(OCCCCCCOC(=O)c1ccccc1)c1ccccc1`, the outcome was inactive.
On to `NCc1cccc(C2CCN(C(=O)c3ccc(C#Cc4ccccc4F)o3)CC2)c1`, for which the AC50 was 6.79 µM (active).
For `CCCCCCCCCCCC[N+](C)(C)C`, the compound was classed as inactive.
With `Clc1ccccc1C(c1ccccc1)(c1ccccc1)n1ccnc1`, the AC50 is 11.1 µM (active).
The same measure, in the same setting: then `COc1cc(C(=O)NC2CCN(C)CC2)ccc1Nc1ncc2c(n1)N(C1CCCC1)CC(F)(F)C(=O)N2C`, with 3.55 µM (active).
`CCN(Cc1cccc(S(=O)(=O)O)c1)c1ccc(C(=C2C=CC(=[N+](CC)Cc3cccc(S(=O)(=O)O)c3)C=C2)c2ccccc2S(=O)(=O)[O-])cc1`: the outcome was inactive.
As for `CN1C(=O)N(c2ccccc2Br)Cc2cnc(Nc3ccc4c(c3)OCC(CO)O4)nc21` (stereo not given), the AC50 was 1.84 µM (active).
For the compound `O=C(Nc1ccc(Cl)cc1)Nc1ccc(Cl)c(Cl)c1`, the AC50 is 4.17 µM (active).
With `CN1C(=O)CC[C@H]1c1cccnc1`, the call was inactive.
Regarding `Oc1ccccc1`, the compound was called inactive.
Same read-out and setting: the value for `CCCOC(=O)c1cc(O)c(O)c(O)c1` was “inactive”; that for `CC[C@H](NC(=O)c1cc(F)ccc1NS(=O)(=O)c1cccc2cccnc12)c1ccccc1` was “inactive”.
